{"source": "PubChem BioAssay AID489036", "about": "(National Center for Advancing Translational Sciences (NCATS), 2010)", "assay": "VP16 selectivity assay for inhibitors of ROR gamma transcriptional activity", "settings": "Drosophila Schneider Gal4-VP16 UAS-luciferase reporter, 20 h; series mostly up to 92.2 µM", "source_text": "NIH Molecular Libraries Probe Production Network [MLPCN] NIH Chemical Genomics Center [NCGC] MLPCN Grant: R03 DA026211-01 Assay Provider: Dan Littman, New York University Assay Overview: The retinoic acid-related orphan receptor (ROR) gamma is a transcription factor that has a central role in the differentiation of Th17 cells, a subset of T helper cells that secrete the inflammatory cytokines IL-17, IL-17F, and IL-22. Th17 cells have been implicated in graft versus host disease, autoimmune disease and asthma. ROR gamma is induced in naive T helper cells in the presence of TGF-beta combined with IL-6, IL-21, or IL-23, and thereafter directs the expression of the Th17 lineage cytokines. […] Small molecule inhibitors that inhibit components common to the RORgt and VP16 assays, such as the Gal4 DNA binding domain or the UAS luciferase reporter, will be active in both assays and thus scored as nonspecific.\nAssay Protocol Summary: For screening, 600 cells in 4 uL/well were dispensed into white solid 1536-well plates (Grenier) using a solenoid-based dispenser. […] After addition of 1.5 uL Photinus luciferase detection reagent, the plates were incubated 10 min at ambient temperature and then read by an ViewLux (Perkin Elmer) to detect luminescence.", "note": "Inconclusive results are not listed. Calls of active or inactive are those of the source. The call rests on the fitted dose curve; in most records, active means well fitted inhibition curve with a large enough effect; inconclusive means small, poorly fitted or top-dose-only effect, or effect the other way; inactive means flat fitted curve, though single readings scatter.", "data": [{"compound": "CO[C@H]1[C@@H](O)CC(OC2[C@@H](O)CC(OC3[C@@H](O)C[C@H](OC4CC[C@@]5(C)C(CCC6C5CC(O)[C@]5(C)[C@H](C7=CC(=O)OC7)CCC65O)C4)O[C@@H]3C)O[C@@H]2C)O[C@@H]1C", "note": "(some centres not stated)", "values": [{"measurement": "outcome", "result": "inactive"}]}, {"compound": "CC1OC(O[C@@H]2C(O)CC(O[C@@H]3C(O)C[C@@H](OC4CC[C@@]5(C)C6CC[C@]7(C)C(C8=CC(=O)OC8)C(O)C[C@@]7(O)[C@H]6CC[C@@H]5C4)OC3C)OC2C)CC(O)C1O", "note": "(some centres not stated)", "values": [{"measurement": "outcome", "result": "inactive"}]}]}
